In PMC7862700, “An all-to-all approach to the identification of sequence-specific readers for epigenetic DNA modifications on cytosine”:

Columns and labels:
Test in all cases: DAPPL (digital affinity profiling via proximity ligation, sequencing); 10 mM Tris-HCl pH 7.5, 50 mM NaCl, 1 mM DTT, 4% glycerol, room temperature, 30 min; GST-TFs on glutathione beads, 16-mer random dsDNA library, 0.1% formaldehyde crosslink after washing; high values mean tight binding
FLI1 = biological target: T1, FLI1 (Homo sapiens, UniProt Q01543 1-452); conditions: protein: recombinant; tags: N-terminal GST; dsDNA, one strand shown
T1 sequence: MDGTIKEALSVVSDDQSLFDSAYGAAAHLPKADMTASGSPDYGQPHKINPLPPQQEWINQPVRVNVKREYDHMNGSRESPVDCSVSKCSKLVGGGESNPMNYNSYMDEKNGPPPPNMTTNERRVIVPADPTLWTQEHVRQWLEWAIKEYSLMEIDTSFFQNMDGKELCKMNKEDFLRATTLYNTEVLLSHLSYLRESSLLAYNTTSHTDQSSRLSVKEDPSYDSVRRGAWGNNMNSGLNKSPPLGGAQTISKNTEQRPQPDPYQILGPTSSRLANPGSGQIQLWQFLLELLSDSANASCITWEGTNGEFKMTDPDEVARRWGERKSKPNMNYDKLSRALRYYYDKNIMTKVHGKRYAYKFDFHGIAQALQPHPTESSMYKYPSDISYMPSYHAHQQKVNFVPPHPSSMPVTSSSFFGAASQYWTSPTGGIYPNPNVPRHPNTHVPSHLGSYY
Method in brief: (§1)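 After expression in yeast as GST fusions, human transcription factors were bound to glutathione beads, DNA-barcoded and mixed with a tag-only sample. The pools were incubated with 200 nmole of a 16-mer random double-stranded DNA library in Tris/NaCl/DTT/glycerol buffer (30 min, room temperature), washed and crosslinked with 0.1% formaldehyde. Proximity ligation with BsaI/T4 ligase ran for 1 h at 37 °C, before PCR amplification and sequencing on an Illumina NextSeq500. Binding signal is a hexamer's read frequency for a factor divided by its frequency for the tag-only sample.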

ELK1 = biological target: T2, ELK1 (Homo sapiens, UniProt P19419 1-428); conditions: protein: recombinant; tags: N-terminal GST; dsDNA, one strand shown
T2 sequence: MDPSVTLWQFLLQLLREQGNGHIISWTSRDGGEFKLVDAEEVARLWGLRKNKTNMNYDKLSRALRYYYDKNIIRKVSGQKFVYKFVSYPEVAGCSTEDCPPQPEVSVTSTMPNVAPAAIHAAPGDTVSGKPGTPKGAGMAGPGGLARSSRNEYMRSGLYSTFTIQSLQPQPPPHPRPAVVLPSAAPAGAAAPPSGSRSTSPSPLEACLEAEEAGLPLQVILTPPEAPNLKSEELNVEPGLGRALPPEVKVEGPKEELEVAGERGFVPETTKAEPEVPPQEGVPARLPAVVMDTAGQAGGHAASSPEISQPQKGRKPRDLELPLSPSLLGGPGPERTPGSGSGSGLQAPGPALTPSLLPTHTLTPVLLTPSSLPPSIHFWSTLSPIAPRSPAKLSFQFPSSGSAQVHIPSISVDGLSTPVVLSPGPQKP
Method in brief: as §1

GABPA = biological target: T3, GABPA (Homo sapiens, UniProt Q06546 1-454); conditions: protein: recombinant; tags: N-terminal GST; dsDNA, one strand shown
T3 sequence: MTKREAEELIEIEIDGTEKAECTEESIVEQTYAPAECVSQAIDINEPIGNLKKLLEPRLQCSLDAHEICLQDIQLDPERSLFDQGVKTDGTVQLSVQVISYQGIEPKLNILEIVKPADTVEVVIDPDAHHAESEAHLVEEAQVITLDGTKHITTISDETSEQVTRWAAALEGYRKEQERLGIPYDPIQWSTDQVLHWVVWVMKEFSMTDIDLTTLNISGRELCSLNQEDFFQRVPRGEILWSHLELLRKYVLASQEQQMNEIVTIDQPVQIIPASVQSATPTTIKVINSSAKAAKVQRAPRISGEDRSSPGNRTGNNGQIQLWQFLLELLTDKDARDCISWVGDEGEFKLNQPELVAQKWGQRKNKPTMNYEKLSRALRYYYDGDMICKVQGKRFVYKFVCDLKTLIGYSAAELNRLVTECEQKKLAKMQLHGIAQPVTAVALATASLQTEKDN
Method in brief: as §1

ERG = biological target: T4, ERG (Homo sapiens, UniProt P11308 1-479); conditions: protein: recombinant; tags: N-terminal GST; dsDNA, one strand shown
T4 sequence: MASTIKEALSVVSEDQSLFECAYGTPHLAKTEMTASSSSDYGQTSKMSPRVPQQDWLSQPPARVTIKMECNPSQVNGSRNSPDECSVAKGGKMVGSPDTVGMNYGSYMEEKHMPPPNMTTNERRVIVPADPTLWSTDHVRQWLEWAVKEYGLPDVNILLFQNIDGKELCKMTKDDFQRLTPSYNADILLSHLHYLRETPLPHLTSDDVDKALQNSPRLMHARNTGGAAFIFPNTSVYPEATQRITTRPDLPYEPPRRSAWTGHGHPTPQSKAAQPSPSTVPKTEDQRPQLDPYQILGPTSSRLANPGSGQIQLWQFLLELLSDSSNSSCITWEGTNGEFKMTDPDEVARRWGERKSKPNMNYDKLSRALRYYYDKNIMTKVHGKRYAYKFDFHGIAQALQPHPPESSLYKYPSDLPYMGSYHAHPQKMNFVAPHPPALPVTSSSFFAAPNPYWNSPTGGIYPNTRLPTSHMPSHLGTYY
Method in brief: as §1

ELF1 = ELF1 (Homo sapiens, UniProt P32519 1-619); conditions: protein: recombinant; tags: N-terminal GST; dsDNA, one strand shown
Chain of ELF1 (P32519 whole entry): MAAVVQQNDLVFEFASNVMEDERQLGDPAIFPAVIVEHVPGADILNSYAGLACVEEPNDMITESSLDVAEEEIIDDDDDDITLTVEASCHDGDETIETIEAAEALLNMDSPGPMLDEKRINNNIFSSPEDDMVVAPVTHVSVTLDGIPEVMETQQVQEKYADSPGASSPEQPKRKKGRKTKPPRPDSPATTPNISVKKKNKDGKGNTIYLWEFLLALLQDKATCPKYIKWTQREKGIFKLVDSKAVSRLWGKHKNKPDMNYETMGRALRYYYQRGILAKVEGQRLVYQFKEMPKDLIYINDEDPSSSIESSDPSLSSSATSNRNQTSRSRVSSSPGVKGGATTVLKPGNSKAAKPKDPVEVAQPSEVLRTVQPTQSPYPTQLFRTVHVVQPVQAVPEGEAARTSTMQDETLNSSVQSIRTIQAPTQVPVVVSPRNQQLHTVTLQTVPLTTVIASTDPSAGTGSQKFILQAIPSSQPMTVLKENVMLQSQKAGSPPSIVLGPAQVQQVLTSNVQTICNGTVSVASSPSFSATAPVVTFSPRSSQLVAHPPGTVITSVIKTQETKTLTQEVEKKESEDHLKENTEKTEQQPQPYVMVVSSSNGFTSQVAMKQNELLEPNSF
Method in brief: as §1

EHF = biological target: T5, EHF (Homo sapiens, UniProt Q9NZC4 1-300); conditions: protein: recombinant; tags: N-terminal GST; dsDNA, one strand shown
T5 sequence: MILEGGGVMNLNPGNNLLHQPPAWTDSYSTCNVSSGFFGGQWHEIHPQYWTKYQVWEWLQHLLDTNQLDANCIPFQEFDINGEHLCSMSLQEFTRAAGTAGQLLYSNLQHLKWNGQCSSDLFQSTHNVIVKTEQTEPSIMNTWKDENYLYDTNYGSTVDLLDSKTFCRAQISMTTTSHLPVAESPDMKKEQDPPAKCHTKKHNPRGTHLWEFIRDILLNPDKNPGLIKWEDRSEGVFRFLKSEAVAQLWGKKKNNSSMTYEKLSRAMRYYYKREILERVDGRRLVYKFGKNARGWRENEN
Method in brief: as §1

SPI1 = SPI1 (Homo sapiens, UniProt P17947 1-270); conditions: protein: recombinant; tags: N-terminal GST; dsDNA, one strand shown
Method in brief: as §1

SPIB = SPIB (Homo sapiens, UniProt Q01892 1-262); conditions: protein: recombinant; tags: N-terminal GST; dsDNA, one strand shown
Chain of SPIB (Q01892 whole entry): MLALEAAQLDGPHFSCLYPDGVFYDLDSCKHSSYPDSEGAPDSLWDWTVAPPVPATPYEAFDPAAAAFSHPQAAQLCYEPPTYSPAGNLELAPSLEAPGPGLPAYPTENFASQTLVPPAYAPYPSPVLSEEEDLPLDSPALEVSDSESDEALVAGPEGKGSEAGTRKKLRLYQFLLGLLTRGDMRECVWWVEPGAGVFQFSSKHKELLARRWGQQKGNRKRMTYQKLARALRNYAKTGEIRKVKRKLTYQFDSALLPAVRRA
Method in brief: as §1

ELK3 = biological target: T6, ELK3 (Homo sapiens, UniProt P41970 1-407); conditions: protein: recombinant; tags: N-terminal GST; dsDNA, one strand shown
T6 sequence: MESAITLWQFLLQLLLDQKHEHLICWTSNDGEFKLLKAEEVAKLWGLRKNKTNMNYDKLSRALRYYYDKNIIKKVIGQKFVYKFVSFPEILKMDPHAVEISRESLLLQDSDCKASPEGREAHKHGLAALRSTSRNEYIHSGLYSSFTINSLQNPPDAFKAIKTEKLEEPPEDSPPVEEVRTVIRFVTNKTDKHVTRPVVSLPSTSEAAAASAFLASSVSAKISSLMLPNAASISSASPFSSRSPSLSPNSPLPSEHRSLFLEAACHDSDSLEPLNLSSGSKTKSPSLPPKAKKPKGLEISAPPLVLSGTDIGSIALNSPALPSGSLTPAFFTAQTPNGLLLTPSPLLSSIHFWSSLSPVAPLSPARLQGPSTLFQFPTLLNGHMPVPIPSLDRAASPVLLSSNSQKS
Method in brief: as §1

FEV = biological target: T7, FEV (Homo sapiens, UniProt Q99581 1-238); conditions: protein: recombinant; tags: N-terminal GST; dsDNA, one strand shown
T7 sequence: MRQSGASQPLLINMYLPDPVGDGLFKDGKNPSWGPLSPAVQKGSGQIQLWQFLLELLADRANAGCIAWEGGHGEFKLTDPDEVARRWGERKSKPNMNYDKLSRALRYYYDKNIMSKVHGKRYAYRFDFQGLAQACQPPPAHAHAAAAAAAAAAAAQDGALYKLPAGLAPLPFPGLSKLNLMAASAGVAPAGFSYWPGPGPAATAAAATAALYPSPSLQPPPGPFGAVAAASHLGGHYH
Method in brief: as §1

ETV5 = ETV5 (Homo sapiens, UniProt P41161 1-510); conditions: protein: recombinant; tags: N-terminal GST; dsDNA, one strand shown
Chain of ETV5 (P41161 whole entry): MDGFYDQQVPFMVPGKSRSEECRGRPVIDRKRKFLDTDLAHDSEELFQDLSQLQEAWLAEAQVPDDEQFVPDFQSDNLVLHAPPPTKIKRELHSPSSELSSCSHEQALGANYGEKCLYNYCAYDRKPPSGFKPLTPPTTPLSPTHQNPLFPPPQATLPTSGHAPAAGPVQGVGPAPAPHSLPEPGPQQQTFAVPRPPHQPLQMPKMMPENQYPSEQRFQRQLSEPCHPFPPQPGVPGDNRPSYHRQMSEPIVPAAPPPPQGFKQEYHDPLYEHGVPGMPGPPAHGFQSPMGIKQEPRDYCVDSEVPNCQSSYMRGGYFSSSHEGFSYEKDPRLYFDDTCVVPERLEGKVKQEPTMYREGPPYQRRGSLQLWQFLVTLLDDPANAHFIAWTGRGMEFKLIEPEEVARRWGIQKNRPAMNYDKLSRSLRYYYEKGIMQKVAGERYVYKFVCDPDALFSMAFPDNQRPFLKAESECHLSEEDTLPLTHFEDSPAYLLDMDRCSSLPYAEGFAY
Method in brief: as §1

HSF1 = HSF1 (Homo sapiens, UniProt Q00613 1-529); conditions: protein: recombinant; tags: N-terminal GST; chain copies: 3; dsDNA, one strand shown
Chain of HSF1 (Q00613 whole entry): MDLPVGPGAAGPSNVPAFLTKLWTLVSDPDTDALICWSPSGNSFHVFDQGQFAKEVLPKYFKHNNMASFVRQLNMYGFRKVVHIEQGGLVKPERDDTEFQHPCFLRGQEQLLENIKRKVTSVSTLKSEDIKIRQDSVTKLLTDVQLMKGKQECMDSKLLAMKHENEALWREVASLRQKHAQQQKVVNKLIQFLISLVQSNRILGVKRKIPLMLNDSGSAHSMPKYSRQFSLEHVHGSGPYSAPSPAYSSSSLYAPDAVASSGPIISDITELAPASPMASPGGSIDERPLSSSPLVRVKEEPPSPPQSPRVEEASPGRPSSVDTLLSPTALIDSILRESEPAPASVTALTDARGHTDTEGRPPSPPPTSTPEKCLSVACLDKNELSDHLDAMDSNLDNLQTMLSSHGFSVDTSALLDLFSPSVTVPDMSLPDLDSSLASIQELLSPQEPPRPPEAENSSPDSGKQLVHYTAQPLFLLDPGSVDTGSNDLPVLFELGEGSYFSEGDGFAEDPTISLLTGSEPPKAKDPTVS
Method in brief: as §1

SPIC = biological target: T8, SPIC (Homo sapiens, UniProt Q8N5J4 1-248); conditions: protein: recombinant; tags: N-terminal GST; dsDNA, one strand shown
T8 sequence: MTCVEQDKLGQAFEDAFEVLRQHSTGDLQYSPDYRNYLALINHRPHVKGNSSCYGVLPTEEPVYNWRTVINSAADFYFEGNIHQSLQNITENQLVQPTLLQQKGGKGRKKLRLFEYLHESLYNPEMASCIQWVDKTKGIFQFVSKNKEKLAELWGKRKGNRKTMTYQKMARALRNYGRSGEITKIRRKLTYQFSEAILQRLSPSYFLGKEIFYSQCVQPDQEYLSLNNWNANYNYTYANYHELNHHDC
Method in brief: as §1

ELF4 = ELF4 (Homo sapiens, UniProt Q99607 1-663); conditions: protein: recombinant; tags: N-terminal GST; dsDNA, one strand shown
Chain of ELF4 (Q99607 whole entry): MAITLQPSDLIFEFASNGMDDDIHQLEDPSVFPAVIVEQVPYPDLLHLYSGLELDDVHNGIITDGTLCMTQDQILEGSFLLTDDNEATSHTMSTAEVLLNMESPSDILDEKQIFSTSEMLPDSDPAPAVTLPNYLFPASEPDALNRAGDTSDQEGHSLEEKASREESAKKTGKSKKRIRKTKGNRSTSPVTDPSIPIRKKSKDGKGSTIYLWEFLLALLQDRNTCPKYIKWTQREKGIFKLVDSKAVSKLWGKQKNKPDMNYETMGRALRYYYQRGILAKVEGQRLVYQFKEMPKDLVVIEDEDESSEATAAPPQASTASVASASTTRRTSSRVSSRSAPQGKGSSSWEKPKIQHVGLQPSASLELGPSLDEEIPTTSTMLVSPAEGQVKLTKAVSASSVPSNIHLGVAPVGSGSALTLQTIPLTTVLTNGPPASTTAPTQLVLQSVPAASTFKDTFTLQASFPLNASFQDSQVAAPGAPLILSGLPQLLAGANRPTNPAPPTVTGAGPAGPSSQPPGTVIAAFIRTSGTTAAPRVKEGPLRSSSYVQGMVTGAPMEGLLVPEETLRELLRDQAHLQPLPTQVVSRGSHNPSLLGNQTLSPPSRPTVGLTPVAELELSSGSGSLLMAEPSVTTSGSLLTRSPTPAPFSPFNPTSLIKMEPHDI
Method in brief: as §1

ELK4 = biological target: T9, ELK4 (Homo sapiens, UniProt P28324-2 1-405); conditions: protein: recombinant; tags: N-terminal GST; dsDNA, one strand shown
T9 sequence: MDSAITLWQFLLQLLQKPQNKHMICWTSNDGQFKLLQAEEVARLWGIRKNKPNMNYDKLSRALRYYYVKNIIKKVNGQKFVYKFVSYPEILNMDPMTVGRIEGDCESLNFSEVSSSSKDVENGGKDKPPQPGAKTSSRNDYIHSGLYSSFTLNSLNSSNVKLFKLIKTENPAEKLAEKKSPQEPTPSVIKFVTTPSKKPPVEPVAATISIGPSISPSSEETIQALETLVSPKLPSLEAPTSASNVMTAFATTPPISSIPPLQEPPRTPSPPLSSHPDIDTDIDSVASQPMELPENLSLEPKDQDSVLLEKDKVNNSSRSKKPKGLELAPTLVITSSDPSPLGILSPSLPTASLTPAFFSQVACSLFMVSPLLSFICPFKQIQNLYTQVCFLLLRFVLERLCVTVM
Method in brief: as §1

ETV2 = biological target: T10, ETV2 (Homo sapiens, UniProt O00321 1-342); conditions: protein: recombinant; tags: N-terminal GST; dsDNA, one strand shown
T10 sequence: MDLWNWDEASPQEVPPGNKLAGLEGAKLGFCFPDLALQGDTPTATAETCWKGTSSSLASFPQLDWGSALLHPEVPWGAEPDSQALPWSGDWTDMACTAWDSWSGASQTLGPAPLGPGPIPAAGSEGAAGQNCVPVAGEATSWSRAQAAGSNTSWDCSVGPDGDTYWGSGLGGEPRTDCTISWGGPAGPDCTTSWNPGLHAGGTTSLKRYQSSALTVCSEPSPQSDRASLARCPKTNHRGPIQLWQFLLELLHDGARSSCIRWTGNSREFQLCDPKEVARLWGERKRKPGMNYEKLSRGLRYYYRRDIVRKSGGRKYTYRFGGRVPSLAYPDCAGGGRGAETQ
Method in brief: as §1

ELF3 = biological target: T11, ELF3 (Homo sapiens, UniProt P78545 1-371); conditions: protein: recombinant; tags: N-terminal GST; dsDNA, one strand shown
T11 sequence: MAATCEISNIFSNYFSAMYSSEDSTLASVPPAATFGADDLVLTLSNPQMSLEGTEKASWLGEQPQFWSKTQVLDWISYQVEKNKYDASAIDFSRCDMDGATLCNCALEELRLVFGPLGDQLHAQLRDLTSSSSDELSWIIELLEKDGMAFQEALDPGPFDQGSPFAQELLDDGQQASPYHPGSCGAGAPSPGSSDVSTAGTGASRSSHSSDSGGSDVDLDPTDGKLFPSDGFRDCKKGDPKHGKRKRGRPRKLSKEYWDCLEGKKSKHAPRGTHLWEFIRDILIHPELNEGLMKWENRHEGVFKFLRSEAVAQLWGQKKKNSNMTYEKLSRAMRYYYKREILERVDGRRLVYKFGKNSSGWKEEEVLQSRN
Method in brief: as §1

CRX = CRX (Homo sapiens, UniProt O43186 1-299); conditions: protein: recombinant; tags: N-terminal GST; dsDNA, one strand shown
Chain of CRX (O43186 whole entry): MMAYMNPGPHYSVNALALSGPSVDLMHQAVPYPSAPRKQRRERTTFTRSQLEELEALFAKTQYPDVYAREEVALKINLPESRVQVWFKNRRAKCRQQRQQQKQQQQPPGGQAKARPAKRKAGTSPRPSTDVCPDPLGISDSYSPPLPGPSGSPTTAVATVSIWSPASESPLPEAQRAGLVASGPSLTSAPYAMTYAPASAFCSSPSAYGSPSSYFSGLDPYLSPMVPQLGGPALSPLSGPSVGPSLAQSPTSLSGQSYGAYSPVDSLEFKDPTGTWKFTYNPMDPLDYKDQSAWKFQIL
Method in brief: as §1

ETV1 = ETV1 (Homo sapiens, UniProt P50549 1-477); conditions: protein: recombinant; tags: N-terminal GST; dsDNA, one strand shown
Chain of ETV1 (P50549 whole entry): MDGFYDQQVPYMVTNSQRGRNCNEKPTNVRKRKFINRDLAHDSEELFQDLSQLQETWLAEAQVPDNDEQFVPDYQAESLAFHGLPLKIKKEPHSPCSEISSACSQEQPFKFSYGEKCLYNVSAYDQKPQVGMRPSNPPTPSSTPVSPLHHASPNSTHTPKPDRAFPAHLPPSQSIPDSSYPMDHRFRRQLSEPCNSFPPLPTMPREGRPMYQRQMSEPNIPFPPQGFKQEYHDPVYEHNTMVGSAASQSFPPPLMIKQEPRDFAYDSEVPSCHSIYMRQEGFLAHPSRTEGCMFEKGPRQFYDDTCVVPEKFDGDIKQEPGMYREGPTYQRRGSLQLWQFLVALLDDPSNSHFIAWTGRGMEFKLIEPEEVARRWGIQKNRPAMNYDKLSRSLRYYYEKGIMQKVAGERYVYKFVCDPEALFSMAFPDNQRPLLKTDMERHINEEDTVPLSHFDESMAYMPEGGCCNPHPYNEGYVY
Method in brief: as §1

Sequence: CGCGCT
- binding signal (FLI1): 1.25 fold enrichment (6-mer frequency, TF over GST control)
- binding signal (ELK1): 1.32 fold enrichment (6-mer frequency, TF over GST control)
- binding signal (GABPA): 1.13 fold enrichment (6-mer frequency, TF over GST control)
- binding signal (ERG): 1.13 fold enrichment (6-mer frequency, TF over GST control)
- binding signal (ELF1): 1.18 fold enrichment (6-mer frequency, TF over GST control)
- binding signal (EHF): 1.17 fold enrichment (6-mer frequency, TF over GST control)
- binding signal (SPI1): 1.1 fold enrichment (6-mer frequency, TF over GST control)
- binding signal (SPIB): 1.27 fold enrichment (6-mer frequency, TF over GST control)
- binding signal (ELK3): 1.21 fold enrichment (6-mer frequency, TF over GST control)
- binding signal (FEV): 1.11 fold enrichment (6-mer frequency, TF over GST control)
- binding signal (ETV5): 1.17 fold enrichment (6-mer frequency, TF over GST control)
- binding signal (HSF1): 1.11 fold enrichment (6-mer frequency, TF over GST control)
- binding signal (SPIC): 1.31 fold enrichment (6-mer frequency, TF over GST control)
- binding signal (ELF4): 1.2 fold enrichment (6-mer frequency, TF over GST control)
- binding signal (ELK4): 1.21 fold enrichment (6-mer frequency, TF over GST control)
- binding signal (ETV2): 1.11 fold enrichment (6-mer frequency, TF over GST control)
- binding signal (ELF3): 1.05 fold enrichment (6-mer frequency, TF over GST control)
- binding signal (CRX): 1.06 fold enrichment (6-mer frequency, TF over GST control)
- binding signal (ETV1): 1.15 fold enrichment (6-mer frequency, TF over GST control)
